Pf Dd2 growth: blocks in vitro growth of P. falciparum Dd2; P. falciparum Dd2 growth, SYBR Green, 72 h; AID 1347417; 4.3% of 120,000 active; Potency, µM (top dose mostly 28.9 µM), usual class: inhibitors; active = well fitted inhibition curve with a large enough effect; note: nearly all actives have a fitted effect of over 65% in size
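Infected erythrocytes (Dd2, 0.3% parasitemia, 2.5% hematocrit final) are added to compound in RPMI-1640/Albumax II medium, grown 72 h at 37C in low oxygen, then lysed with saponin/Triton-X containing SYBR Green and read by fluorescence.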
A number is an active result; - = inactive; [ ] = dose if it differs, or a comment. Many of the other results were omitted from the sample, so hits are more common in it than they were.

SMILES	Pf Dd2 growth
Cc1ccc(CN2CCc3oc(C)c(C(=O)NCCN4CCCCC4)c3C2)cc1	1.4µM
Cc1cc(C(=O)N2C[C@@H](CO)[C@H](c3ccccn3)C2)ccn1	-
O=C(Cn1ccn2nc(-c3ccccc3)c(CO)c2c1=O)NCc1ccccc1Cl	-
Cc1nnc(CN(C)Cc2ccccc2OCC(O)CN2CCSCC2)o1 (stereo not drawn)	-
O=C(c1ccc(-c2ncc3cnc(-c4ccccc4)cn23)cc1)N1CCS(=O)(=O)CC1	-
COc1cccc(C(=O)NCCC2CCN(C(=O)Nc3ccc(C)c(F)c3)CC2)c1	-
CCc1ccc(-n2nc(C)c3c(C(=O)N4CCN(c5cccc(Cl)c5)CC4)cc(C)nc32)cc1	11.2µM
Cc1ccc(NC(=O)C(=O)NCC(c2cccnc2)N2CCN(Cc3ccccc3)CC2)cc1F (stereo not drawn)	8.9µM
COc1ccc(Cn2c(SCc3ccc(C(=O)NCCc4ccccc4)cc3)nc3cccnc32)cc1	13µM
COc1ccc(CN2CC[C@H]3COC(=O)N3c3cc(F)ccc3C2)cc1	-
O=C(Cc1ccsc1)N1CC(c2nnc(-c3ccncc3)o2)C2(CCOCC2)C1 (stereo not drawn)	-
COCCNC(=O)[C@H]1C[C@H](Oc2ccccc2)CN1S(=O)(=O)c1ccc(OC)cc1	-
COc1cc(C(=O)Nc2sc3c(c2C(N)=O)CCC(C)C3)cc(OC)c1OC (stereo not drawn)	-
COc1ccc(F)c(CN2CCCC(O)(CN3CCC(C)CC3)C2=O)c1 (stereo not drawn)	4µM
COCc1ccc2c(c1)c(OC(C)(C)C(=O)NCCN1CCOCC1)nn2Cc1ccccc1	-
CCCNC(=O)N1C[C@@H](Oc2cccnc2)C[C@@H]1C(=O)N1CCOCC1	-
CCCS(=O)(=O)N[C@@H]1CN(Cc2ccccn2)C[C@H]1CN(C)C	-
COc1cccc(CN2CC[C@H](c3nc4ccccc4[nH]3)C2)c1	-
O=C(Nc1cnc(-c2ccc(C(F)(F)F)cc2)nc1)C1CCOC1 (stereo not drawn)	-
COc1ccc(CN2CC[C@H]3COC(=O)N3c3cc(C)ccc3C2)cc1	-
CCOc1ccccc1CN1CCC2(CCN(CCC(C)C)CC2)Oc2ccccc21	1µM
CNC(=O)c1nc2sccn2c1Br	-
CCCN(CC1CCOC1)C(=O)NC(C)C (stereo not drawn)	-[5.79 µM]
Cn1cnc(S(=O)(=O)N2CCCC(Cc3noc(C4CC4)n3)C2)c1 (stereo not drawn)	-
CCCc1noc(-c2cn(C3CCN(C(=O)c4ccc(OC)c(F)c4)CC3)nn2)n1	-
SMILES	Pf Dd2 growth
Cc1ccc2c(C(=O)N3CCOCC3)cc(NC(=O)C3CCC3)cc2n1	-
COc1ccc(-c2[nH]ncc2CN2CC[C@H]3CC[C@@H](C2)N3)cc1	-
CCCCCNC(=O)Cc1csc2nc(C)c(-c3cc(C)n(-c4cccc(C)c4)n3)c(=O)n12	-
CCN(CC)Cc1cnc2c(C(=O)N3CCN(c4ncccn4)CC3)cnn2c1	-
CCc1cn(C[C@H](NC(=O)C(C)(C)C)C(=O)O)c(=O)[nH]c1=O	-
CCNc1ncnc2c1CN(C1CCCNC1)C(=O)CN2C (stereo not drawn)	-
Cc1ccc(OC2(C(=O)NCc3cccc(N(C)C)c3)CCNCC2)cc1	-
CC(C)C(=O)N1CCC(N2CC(OCC3CC3)C23CCCCC3)CC1 (stereo not drawn)	3.2µM
COCC(=O)NC1CCC12CCN(Cc1ccc(F)c(F)c1)CC2 (stereo not drawn)	-
Cc1ccc(C)c(NC(=O)N2CCCC(c3noc(COc4ccccc4)n3)C2)c1 (stereo not drawn)	5µM
Cc1c(C(=O)OC2CCCC2)[nH]c2c1C(=O)CC(c1ccc(Cl)cc1)C2 (stereo not drawn)	-
CCn1c(-c2ccccc2)nn(CC(=O)NCc2ccsc2)c1=O	-
CC(CNC(=O)c1ccc(CSc2nc3ccncc3n2Cc2ccc(F)cc2)cc1)c1ccccc1 (stereo not drawn)	4.5µM
Cc1oc(-c2cccc(Cl)c2)nc1CSc1nncn2c1cc1occc12	-[5.79 µM]
Cc1ccc(C2=CC(c3c(F)cccc3Cl)n3ncnc3N2)cc1C (stereo not drawn)	-
COc1ccc(Cl)cc1S(=O)(=O)N1CCN(C(=O)c2cc(-c3ccc(Br)cc3)n[nH]2)CC1	10µM
COc1ccc(C(=O)N2CC3CC(C2)[C@H]2CCCC(=O)N2C3)c(C)c1 (stereo partly drawn)	-
c1ccc(CCCNc2nccc(-c3ccccn3)n2)nc1	-
COc1ccc(NC(=O)N2CCCCC2c2nc(-c3cnccn3)n[nH]2)cc1 (stereo not drawn)	-
O=C(CC1N=C2c3ccccc3N=C(SCc3ccccc3F)N2C1=O)NCc1cccs1 (stereo not drawn)	-
Cc1ccc2oc(C(=O)N3CCC(c4nc5ccccc5s4)CC3)c(C)c2c1	-
Cc1ccc(/C=C/c2onc(C)c2S(=O)(=O)N2CCC(C(=O)Nc3ccc(Br)c(C)c3)CC2)cc1	-
C[C@]1(O)CCN(C(=O)c2cccc(-n3cnnc3)c2)C[C@@H]1O	-
O=C(CCC1CCCN(S(=O)(=O)c2ccccc2)C1)N1CCN(c2ccccn2)CC1 (stereo not drawn)	-
CCN(CC)c1ccc(C(=O)Nc2ccc3nc(N(CC)CC)cc(C)c3c2)cc1	-
CCn1ncc(CN2CCCC23CCN(c2cc(C)nc4ccccc24)CC3)c1C	2µM
COc1cccc(-c2cn3c(n2)sc2cc(C(=O)NCCC4=CCCCC4)ccc23)c1	-
CCOc1ncccc1C(=O)N(C)Cc1nc(-c2ccccc2)no1	-
Cc1ccc(-c2nc(C)c(CCNC(=O)c3ccccc3Br)s2)cc1	-
COCCn1nnnc1C1CC2(CCOCC2)C(=O)N1Cc1cccnc1 (stereo not drawn)	-

Source: PubChem (National Center for Advancing Translational Sciences (NCATS))
